Kir21 inh: blocks the mouse Kir2.1 inward-rectifier potassium channel. P35561. HEK293-Kir2.1, FluxOR thallium flux fluorescence; stronger effect = lower value. B-score at 10 µM. 310,000 tested, 0.85% active. AID 1672;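 active means fluorescence ratio B-score at or below minus 3 SD of library scores, with starting-brightness B-score within 2 SD, cut at about -4.2 in these data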;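 further: channel flux triggered by added potassium and thallium sulfate stimulus; B-score of peak minus minimum fluorescence over baseline after thallium stimulus; more negative B-score means stronger Kir2.1 block with less thallium influx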
Target sequence (P35561 whole entry, looked up): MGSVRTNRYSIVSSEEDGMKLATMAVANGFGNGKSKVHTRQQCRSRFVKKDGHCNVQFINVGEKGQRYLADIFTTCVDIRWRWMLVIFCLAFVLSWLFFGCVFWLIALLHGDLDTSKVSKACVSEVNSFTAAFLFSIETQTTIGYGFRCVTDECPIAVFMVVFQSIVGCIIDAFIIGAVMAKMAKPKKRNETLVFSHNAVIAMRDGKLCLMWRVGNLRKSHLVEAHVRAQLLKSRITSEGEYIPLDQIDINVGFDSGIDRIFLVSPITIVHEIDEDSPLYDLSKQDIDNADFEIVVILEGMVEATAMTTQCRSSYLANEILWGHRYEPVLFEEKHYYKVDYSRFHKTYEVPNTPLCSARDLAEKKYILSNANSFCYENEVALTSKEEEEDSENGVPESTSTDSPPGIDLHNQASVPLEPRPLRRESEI
CHT PAM: human CHT allosteric activation; Q9GZV3; CHT-expressing cells, membrane potential dye, choline EC20; stronger effect = higher value; LV-AA mutant CHT in HEK293 cells; B-score at 10 µM; 310,000 tested, 0.49% active;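 active means initial fluorescence not abnormally high and integrated response B-score, plate-corrected, over 3 SD above library mean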
TMEM16A inh: blocks the mouse calcium-activated chloride channel TMEM16A; Q8BHY3; HEK293 TMEM16A/YFP iodide influx fluorescence, ionomycin; normalized B-score (activity score, 25-100; higher = stronger inhibition) at 10 µM; 310,000 tested, 1.2% active; AID 588511;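 active means ratio plate-corrected score three or more library SD toward inhibition, starting fluorescence score within five deviations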;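 further: score derived from kinetic fluorescence span divided by baseline fluorescence per well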
GPR7 antagonist: human neuropeptides B/W receptor 1 antagonism; 290,000 tested, 1.1% active; inhibition, % at 4.4 µM; P48145; AID 1861; GPR7-expressing cells, fluorescence antagonist assay; in the data active means inhibition above about 16%, passing the limit was not always enough;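 further: cells stimulated with the agonist NPW; 0% = agonist with vehicle and 100% = vehicle without agonist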
CHT inh: human CHT choline transport inhibition; Q9GZV3; CHT-expressing cells, membrane potential dye, choline response; stronger effect = lower value; B-score at 10 µM; 310,000 tested, 0.86% active;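 active means B-score over 3 SD under the library average, and starting fluorescence ratio not unusually high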;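 further: choline stimulus applied at its EC90 after an EC20 pre-addition; B-score computed on integrated fluorescence ratio after choline addition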
TMEM16A act: activates or potentiates the mouse TMEM16A chloride channel | HEK293 TMEM16A/YFP-H148Q/I152L, iodide quench fluorescence; stronger effect = lower value | B-score at 10 µM | Q8BHY3 | 340,000 tested, 0.3% active;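 active means fluorescence-ratio B-score plate-corrected deviation score at least 3 library SD below zero, with starting fluorescence score within 5 deviations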;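 further: channel opened by trigger with iodide after compound preincubation; score built on the fluorescence ratio of max minus min over baseline; more negative score means more quench and so TMEM16A activation or potentiation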
The depositor's hits bear a star; i = inactive; / = not tested or not shown. The list is not random: actives were taken first. Their share in the collection is about 3.7%.

SMILES	Kir21 inh	CHT PAM	TMEM16A inh	GPR7 antagonist	CHT inh	TMEM16A act
Cc1cccc(NC(=O)CCS(=O)(=O)c2ccc3c(c2)NC(=O)CS3)n1	0.69	i	i	-18	i	i
CN(C(=O)N1CCN(S(=O)(=O)c2ccccc2)CC1)c1ccccc1	1.2	i	i	-11	i	i
CCOc1ccc(C(=S)N2CCCC2)c(OCC)c1	-0.02	i	i	-3	i	i
CCN(CC)CCN(CC(=O)N(C1CCCCC1)C1CCCCC1)C(=O)c1ccco1	-4.4*	i	i	-2	i	i
CCCCN(CC)CCCNC(=S)Nc1ccc2nc(N3CCN(CC)CC3)cc(C)c2c1	-1.2	i	i	-15	-11*	i
COCCCNCCCCOc1c(Cl)cc(C)cc1Br	-6*	i	i	-4	i	i
CCC1CCCCN1C(=O)c1noc(C(C)C)c1[N+](=O)[O-] (stereo not drawn)	-1.3	i	i	19*	i	i
COc1ccc(C(=O)NC(=S)Nc2ccc(S(=O)(=O)Nc3cc(OC)ncn3)cc2)cc1	0.46	i	i	-7	i	i
CC(=O)Nc1cccc(NC(=O)Nc2cccc(F)c2)c1	-0.63	i	i	-7	i	i
COc1ccc(-c2c(C)oc3ccc(C)cc23)cc1	-1.5	i	i	-15	i	i
Cc1cc(NC(=O)C(C)SCC(=O)NCc2ccc(F)cc2)no1 (stereo not drawn)	/	/	/	/	/	i
CC1=NN(Cc2ccccc2)C(=O)C1C(c1ccc(Cl)cc1)C(C#N)C#N (stereo not drawn)	-5.5*	i	i	2	i	i
O=C(Cc1coc2cc3c(cc12)CCC3)NCC1(N2CCCCC2)CCCCC1	-4.7*	i	i	3	i	i
CCC(Oc1ccccc1)C(=O)Nc1ccccc1N1CCCC1 (stereo not drawn)	-5.5*	i	i	-13	i	i
Cc1cc(C)cc(C(=O)NCCC(=O)NCc2cc(=O)n(C)c(=O)n2C)c1	-0.12	i	i	-16	i	i
CCC(C)NCCCOc1cc(Cl)ccc1Cl (stereo not drawn)	-3.3	i	i	-9	i	i
CN(c1ccccc1)c1nc(N)c([N+](=O)[O-])c(NCCO)n1	-0.29	i	i	-4	i	i
CCCN(CC(=O)Nc1ccccc1OC)C(=O)c1ccc(S(=O)(=O)Nc2ccccc2OC)cc1	/	/	/	/	/	i
CCOc1ccccc1OCCCCCc1c(C)n[nH]c1C	-4.8*	i	i	-11	i	i
Cc1nn(Cc2c(Cl)cccc2Cl)c(Cl)c1/C=N/NC(=O)c1cccnc1	-0.47	i	i	-16	i	i
Nc1ccc(C(=O)N/N=C/c2cccc(Oc3ccccc3)c2)cc1	-11*	i	i	-3	i	i
Cc1ccccc1Nc1nc(N)nc(COC(=O)c2ccco2)n1	/	/	/	/	/	i
COc1cccc(CNCC(O)COc2ccc(C(=O)c3ccccc3)cc2)c1 (stereo not drawn)	-5.4*	i	i	4	i	i
O=C1NC2(CCCCO2)CO1 (stereo not drawn)	0.53	i	i	-10	i	-11*
CCCOC(=O)c1ccc(Oc2c(-c3ccc(O)cc3O)n[nH]c2C)cc1	-1.2	i	25*	-12	i	i
O=C(CCN1C(=O)/C(=C\C=C\c2ccccc2)SC1=S)Nc1cccc(C(=O)O)c1	-0.26	i	i	5	i	i
c1ccc(COc2cncc(-c3cccnc3)c2)cc1	/	/	/	/	/	i
CCC(CO)NCc1ccc(OCC(O)c2ccccc2)c(OC)c1 (stereo not drawn)	-0.28	i	i	-6	i	i
CCOC(=O)c1sc(NC(=O)c2ccc(S(=O)(=O)N(C)C)cc2)nc1C	0.01	i	i	1	i	-14*
COc1ccc(CCNCc2cc(C)n(-c3ccc(OC)cc3)c2C)cc1	-4.8*	i	i	20	i	i

High-throughput results from PubChem BioAssay.
